Rows were chosen to be rich in hits. Some 6.3% of all compounds tested hit in one or more screens of this group.
TGFb SMAD3 inh: TGF-b pathway inhibition; HepG2 CAGA-GFP TGF-b/SMAD3 reporter, GFP fluorescence, 18 h; TGF-beta stimulated, 500 pg/mL final; Potency, µM (doses to about 46.1 µM), for inactives: top-dose activity, negative = inhibition, actives largely listed as inhibitors; 410,000 tested, 1.2% active; AID 588855; note: % is set by controls: 0 for no effect and ±100 for the full control effect; nearly all actives have a fitted effect of over 65% in size
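First, reporter cells (HEPG2 CAGA-GFP) rested 2 h at 37 degrees C. Next, compounds were pinned in and TGF-beta added to 500 pg/mL final. After 18 h, GFP was imaged per cell and summed per well.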
RORgamma inh: inhibitors of mouse ROR gamma transcriptional activity; P51450; Drosophila S2 Gal4-RORgamma UAS-luciferase reporter, 20 h; Potency, µM (series often up to 53.6 µM), inactives show top-dose activity change, negative = inhibition, usual class: inhibitors; 310,000 tested, 5.4% active; AID 2551; note: % is set by controls: 0 for no effect and ±100 for the full control effect; nearly all actives have a fitted effect of over 60% in size
Target sequence (P51450 whole entry, looked up, the tested form may be a part): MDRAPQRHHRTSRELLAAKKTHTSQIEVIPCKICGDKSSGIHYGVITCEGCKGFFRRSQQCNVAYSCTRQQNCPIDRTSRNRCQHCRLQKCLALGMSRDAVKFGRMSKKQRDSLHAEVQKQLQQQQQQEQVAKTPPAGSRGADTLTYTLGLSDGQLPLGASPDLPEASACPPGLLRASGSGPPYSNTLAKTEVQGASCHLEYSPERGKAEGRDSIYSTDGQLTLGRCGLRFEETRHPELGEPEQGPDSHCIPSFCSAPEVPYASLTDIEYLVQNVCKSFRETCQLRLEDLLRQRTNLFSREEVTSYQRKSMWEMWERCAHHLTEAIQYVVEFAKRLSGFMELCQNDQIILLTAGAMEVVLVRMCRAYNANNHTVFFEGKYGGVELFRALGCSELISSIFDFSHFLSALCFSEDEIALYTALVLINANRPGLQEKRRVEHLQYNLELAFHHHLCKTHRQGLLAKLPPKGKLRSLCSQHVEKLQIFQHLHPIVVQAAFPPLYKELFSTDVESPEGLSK
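ROR gamma transcriptional activity was tracked as Gal4-UAS luciferase output in stably transfected Drosophila Schneider cells, with compound added 1 hr before 700 uM copper sulfate induction and a 20 hr ambient-temperature incubation.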
Gal4-VP16 FLuc: Gal4-VP16 reporter inhibition counter-screen; 310,000 tested, 3.5% active; AID 2546; Potency, µM (series often up to 53.6 µM), for the others: top-dose activity, negative = inhibition, most hits filed as inhibitors; Drosophila S2 Gal4-VP16 UAS-luciferase, luminescence, 20 h;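 note: Gal4-VP16 expression switched on by copper sulfate through the metallothionein promoter; % is set by controls: 0 for no effect and ±100 for the full control effect; nearly all actives have a fitted effect of over 50% in size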
ATXN2 expr inh: inhibitors of ATXN2 expression; 360,000 tested, 0.72% active; HEK-293 ATXN2-luciferase reporter, luminescence, 24 h; Potency, µM (series often up to 57 µM), without a hit: at the highest dose activity change, negative = inhibition, actives largely listed as inhibitors; note: % is set by controls: 0 for no effect and ±100 for the full control effect; nearly all actives have a fitted effect of over 55% in size
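qHTS (up to 57 uM final) was run with 24 h compound exposure of reporter cells at 37 °C. Each well was multiplexed: SteadyGlo luminescence measured ATXN2-luciferase expression after a fluorogenic Gly-Phe-AFC viability readout (25 uM final).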
ATXN viability: reduces viability in counter-screen for ATXN expression inhibitors. S2 cells (HEK-293 line with an ATXN2-luciferase reporter) viability, CellTiter-Fluor protease fluorescence, 24 h. Potency, µM (doses to about 56.7 µM), hits mostly cytotoxic. 400,000 tested, 0.49% active; note: nearly all actives have a fitted effect of over 40% in size
HepG2 tox: HepG2 cytotoxicity, counter-screen for TGF-b inhibitors | Potency, µM (series often up to 46.1 µM), without a hit: at the highest dose activity change, negative = cytotoxicity, actives largely listed as cytotoxic | 410,000 tested, 0.76% active | HepG2 CAGA-GFP viability, ATP luminescence, 18 h
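HepG2 CAGA-GFP cells (1000/well, DMEM with 1% FBS) received compound, then TGF-beta at 500 pg/mL final, and were incubated 18 hours at 37 degrees C. Viability was read by CellTiter-Glo luminescence. Media-only wells were set as complete cell-killing and DMSO as no toxicity.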
The depositor's hits bear a star; i = inactive; ? = inconclusive; . = no result shown; ! = repeats disagree; [ ] = dose if it differs, or a comment. Calls come from the whole dose curve; as a rule, active = well fitted curve in the direction sought with a large enough effect; inconclusive = small, poorly fitted or top-dose-only effect, or another doubt; inactive = no such curve, though single readings can be large; an effect the other way counts as inactive or inconclusive. Potency is the fitted concentration of half-maximal effect.

SMILES	TGFb SMAD3 inh	RORgamma inh	Gal4-VP16 FLuc	ATXN2 expr inh	ATXN viability	HepG2 tox
COc1ccc(CNC(=S)NC2CCCCC2)cc1	19%	7.1µM*	13µM*	5%	i	4%
O=C(COC(=O)C1CCC1)NCc1ccccc1Cl	0%	-5%	-6%	1%	i	-26%
Fc1ccccc1C1CC(c2ccco2)=Nc2ccccc2S1 (stereo not drawn)	18µM*	5%	2%	.	?	-132%
Cc1cccc(-c2ccc3[nH]c4c(c3c2)CCN2C[C@@H]([C@H](C)O)[C@@H](N(C)C(=O)Nc3ccc(F)cc3)C[C@@H]42)c1	?	.	.	?	.	-116%
Cc1ccccc1Cn1c(CN2CCC(C(=O)NCc3cccnc3)CC2)cc2ccccc21	16µM*	.	.	?	.	-45%
COc1cc(/C=N/n2c(C)n[nH]c2=S)ccc1OCc1ccc(F)cc1	3%	4µM*	13%	14%	i	-10%
CCCCCCCn1c2c(c(=N)c3c1CCC3)CCCC2	?	6.3µM*	5.6µM*	1.9µM*	?	-12%
O=C(/C(N=Nc1cccc([N+](=O)[O-])c1)=C(/O)c1ccc(Br)cc1)C(F)(F)F	.	7.9µM*	4.5µM*	.	.	.
CCCCCCCCCCCCc1ccc(S(=O)(=O)Nc2nncs2)cc1	.	.	.	3%	.	.
COc1cc(-c2n[nH]c(=S)n2-c2ccc(C)cc2)cc(OC)c1OC	-3%	15%	0%	-3%	i	-10%
COC(=O)c1cc(N2C(=O)C3C(C2=O)C2(C)C=CC3(C)O2)ccc1Cl (stereo not drawn)	.	3.5µM*	5.6µM*	.	.	.
CCN(CC)CCNC(=O)c1ccc2c(c1)sc1nc(-c3ccc(F)cc3)cn12	11µM*	.	.	.	.	16µM*
CC(C)CC(=O)Nc1nc2ccc(S(C)(=O)=O)cc2s1	-15%	32%	24%	11%	i	11µM*
CCOc1ccc(CNC(=O)CN2C(=O)C3CCCCN3c3ccc(C(=O)N4CCCC4)cc32)cc1 (stereo not drawn)	-11%	.	.	-5%	i	2%
Cc1nc2ccccc2n1/N=C/c1ccc([N+](=O)[O-])s1	6.3µM*	-51%	6.3µM*	21µM*	.	-62%
COCCCNC(=S)NNC(=O)c1ccc2c(c1)OCO2	17%	-52%	1%	2%	i	10%
Cc1cc(OCCCn2ccnc2)ccc1C(C)C	3%	-35%	?	-9%	i	-17%
CCCCCCCCC(c1nc2ccccc2[nH]1)N1CCN=C(c2ccccc2)C1=O (stereo not drawn)	?	.	.	-24%	?	-38%
COc1ccc(Cn2cc(CN3CCc4onc(-c5ccccc5OC)c4C3=O)nn2)cc1	.	.	.	7%	?	.
COc1ccc2c(c1)-c1nc(/N=C/c3c(O)ccc4ccccc34)sc1CC2	?	16µM*	?	-6%	?	-18%
CCOc1ccc(-c2nc3c(c(SCC(=O)N4CCCCC4)n2)Cc2cccc(OC)c2O3)cc1	-5%	.	.	-5%	i	2%
Cc1ccc(NC(=O)c2cc(N3C(=O)C=CC3=O)ccc2N2CCOCC2)cc1Cl	?	5.6µM*	3.2µM*	?	?	-66%
CCNC(=O)C1(C)CCCN(C(=O)c2cc(C)nn2C(C)(C)C)C1 (stereo not drawn)	23%	.	.	2%	i	2%
C/C(=N\NC(=O)C(=O)Nc1cccc(Cl)c1)c1ccncc1	-1%	?	5.6µM*	4%	?	12%
O=C(NCCc1ccc(F)cc1)C(=O)NCC(c1ccco1)S(=O)(=O)c1cccs1 (stereo not drawn)	6%	.	.	.	.	-11%
SMILES	TGFb SMAD3 inh	RORgamma inh	Gal4-VP16 FLuc	ATXN2 expr inh	ATXN viability	HepG2 tox
NC(=O)C1CCN(C2=C(Cl)C(=O)c3ccccc3C2=O)CC1	?	-23%	0%	?	?	7.1µM*
Cc1cc(C)n2nc(SCC(=O)c3cc(C)n(-c4cc(C)on4)c3C)nc2n1	?	-5%	4µM*	-13%	i	-18%
CN(C)CC(C)(O)c1ccc2c(c1)CN(Cc1cnn(-c3ccccc3)c1)CCO2 (stereo not drawn)	.	.	.	.	i	.
NC(c1csc(NC(=O)Nc2ccccc2Cl)n1)C1CCCCC1 (stereo not drawn)	?	.	.	-21%	i	-89%
CCCNC(=O)C[C@@H]1C[C@@H]2c3cc(NS(=O)(=O)c4ccc(OC)cc4)ccc3O[C@@H]2[C@@H](CO)O1	7%	.	.	2%	i	-29%
CCCC[C@@H](C=O)NC(=O)[C@H](CC(C)C)NC(=O)[C@H](CC(C)C)NC(C)=O	.	?	-14%	.	.	.
Cc1ccc(C(=O)N/N=C\C2CC=CCC2)cc1[N+](=O)[O-] (stereo not drawn)	9%	-38%	?	-11%	i	-11%
CCn1c(=O)c(C(=O)NCc2ccc(F)cc2)c(O)c2ccccc21	-29%	13µM*	?	-20%	i	0%
CC(C)C(=O)Nc1cccc(-c2cn3ccccc3n2)c1	-1%	-36%	-12%	1%	i	-8%
O=C(NCc1cc(C(F)(F)F)ccc1Cl)c1cccc2c1C(=O)c1ccc(N3CCC(N4CCCCC4)CC3)cc1S2(=O)=O	?	.	.	25µM*	?	16µM*
Cc1cc(C(=O)N/N=C/c2ccc([N+](=O)[O-])o2)c(C)o1	18µM*	-41%	?	.	?	11µM*
O=C(NCc1n[nH]c(=S)n1-c1ccc(F)cc1)c1ccc(S(=O)(=O)N2CCCCC2)cc1	15%	-24%	-2%	2%	i	7%
C/C(CC(=O)Nc1ccc(Cl)c(C(F)(F)F)c1)=N\NC(N)=S	-8%	11µM*	?	-13%	i	3%
Nc1nc2c(ncn2[C@@H]2O[C@H](CNCc3cnc(N4CCOCC4)nc3)[C@@H](O)[C@H]2O)c(=O)[nH]1	-21%	.	.	9%	i	12%
Cc1cccc(C)c1NC(=S)N(CCN(C)C)Cc1cccs1	-8%	10µM*	-3%	-6%	i	5%
Cc1ccc(O)c(NC(=O)CCS(=O)(=O)c2nc(-c3cccs3)cc(C(F)(F)F)n2)c1	10µM*	.	.	.	.	13µM*
O=C(Oc1cccc2cccnc12)c1ccc2c(c1)OCCO2	?	1.6µM*	2µM*	0%	i	-33%
CCCCCCCCCC[n+]1ccc(/C=C/c2c[nH]c3ccccc23)c2ccccc21	7.1µM*	.	.	.	.	13µM*

Screening data: PubChem BioAssay, National Center for Advancing Translational Sciences (NCATS)
